Compound activity (PubChem BioAssay)
DRD3 agonist – agonists of human D3 dopamine receptor. D3R DiscoveRx beta-arrestin cells, luminescence, 90 min. AID 652048. 410,000 compounds, 0.58% hits. max activation, %. P35462; in the data active = max activation above about 30%; note: 0% is about no effect
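Agonist-mode cell screen: cells plated at 1500/well and incubated overnight at 37 °C, then exposed to library compounds for 90 min at 37 °C. Detection reagent was added for 30–60 min at room temperature, and luminescence was read.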
D1 antagonist – human D1 dopamine receptor antagonism; 360,000 compounds, 3.2% hits; activity change, negative = inhibition, % at 10 µM; P21728; HEK293 TREx D1 cells, calcium flux, dopamine EC80; hits give low values; AID 504652; in the data active = activity change below about -30%; note: % is set by controls: 0 for no effect and ±100 for the full control effect
Target sequence (P21728 whole entry, looked up): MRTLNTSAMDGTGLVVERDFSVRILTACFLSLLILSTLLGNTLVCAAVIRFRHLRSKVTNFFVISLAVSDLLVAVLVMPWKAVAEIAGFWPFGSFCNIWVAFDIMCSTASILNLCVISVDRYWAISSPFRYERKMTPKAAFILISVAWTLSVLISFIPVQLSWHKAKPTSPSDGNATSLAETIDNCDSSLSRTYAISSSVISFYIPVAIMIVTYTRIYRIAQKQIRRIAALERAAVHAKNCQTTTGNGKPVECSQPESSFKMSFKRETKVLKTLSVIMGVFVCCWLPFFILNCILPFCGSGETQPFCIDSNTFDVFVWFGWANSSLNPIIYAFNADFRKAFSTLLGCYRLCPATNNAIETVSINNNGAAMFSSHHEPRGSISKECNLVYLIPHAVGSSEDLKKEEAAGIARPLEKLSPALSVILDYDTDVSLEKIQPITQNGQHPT
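Calcium flux readout: force-coupled, inducible Hek293 Trex D1 line, cells induced overnight at 30 C with tetracycline, dye-loaded 30–90 min at RT. Antagonism scored against EC80 dopamine challenge given 180 s after compound.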
D3 antag – antagonists of human D3 dopamine receptor; 360,000 compounds, 2.5% hits; D3R cells, DiscoveRx beta-arrestin luminescence, antagonist mode; hits give low values; P35462; max response, negative = inhibition, %; in the data active = max response below about -50%; inconclusive = no clear call, values can overlap the other calls; note: % is set by controls: 0 for no effect and ±100 for the full control effect
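Cells expressing the human receptor were seeded at 1500 cells/well, incubated overnight at 37 degrees C in 5% CO2, then exposed to library compounds with dopamine controls for 90 minutes at 37 degrees C before luminescent detection.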
D1 PAM – enhances dopamine response at the human D1 receptor; HEK293 TREx D1 cells, calcium flux, dopamine EC20 potentiation; potentiation, % at 10 µM; 360,000 compounds, 0.036% hits; in the data active = potentiation above about 30%; note: 0% is about no effect
D1 ag – agonists of human D1 dopamine receptor; P21728; HEK293 T-REx D1 cells, calcium flux, agonist mode; activation, % at 2 µM; 360,000 compounds, 1% hits; AID 504660; in the data active = activation above about 30%; note: 0% is about no effect
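Tetracycline-induced HEK293 TREx D1 cells, force-coupled to calcium signalling, were dye-loaded with a no-wash calcium kit. Compound was pin-added after a 10 s baseline. Fluorescence was read kinetically at 1 cycle/s for 180 s, with calcium rises flagged as agonism.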
* hit, by the source's call; ? = inconclusive; / = no result given. Rows were chosen to be rich in hits. Some 6% of all compounds tested hit in one or more screens of this group.

SMILES	DRD3 agonist	D1 antagonist	D3 antag	D1 PAM	D1 ag
Oc1ccc(Br)cc1CN1CCN(c2ccccc2)CC1	-48	3	-95*	0	2
Fc1ccccc1CCNCc1cccc(Cl)c1Cl	-32	/	-58*	/	/
COc1ccc(-n2c(O)c(/C=C/C=Nc3ccccc3)c(=O)[nH]c2=O)cc1	2	5	-4	-3	91*
CNc1ccc2nc3ccccc3[n+](C)c2c1	-11	-2	-59*	-3	5
C=C1C(=O)O[C@H]2[C@H]1[C@H](OC(=O)CC(=O)O[C@@H]1C[C@@H](C)[C@@H]3C=CC(=O)[C@@]3(C)[C@H]3OC(=O)C(=C)[C@H]13)C[C@@H](C)[C@H]1C=CC(=O)[C@]12C	-5	6	-13	-1	3
Cc1ccc2c(c1)C1CN(C)CCC1N2C(=S)Nc1cccnc1 (stereo unspecified)	0	/	-6	-9	0
O=C1CC(=O)N(c2cccc(Cl)c2)C(=O)N1	-7	-2	-26	2	0
CCCCCc1cc(O)c2c(c1)OC(C)(C)[C@@H]1CCC(C)=C[C@@H]21	8	/	/	/	/
CCSc1nnc(NC(=O)c2cccn(Cc3ccccc3Cl)c2=O)s1	-1	-3	/	-4	1
C[N+]1(C)C2CC[C@H]1CC(OC(=O)C(CO)c1ccccc1)C2 (stereo partly specified)	-6	-3	-67*	-1	-1
CC(c1ccc(F)cc1)n1cc(C(=O)NCc2ccc3c(c2)OCO3)nn1 (stereo unspecified)	-1	-1	-12	1	31*
CN(C)CCN=Cc1c(O)n(C2CCCCCC2)c(=O)[nH]c1=O	5	-12	4	-1	5
O=C(NC(O)C(Cl)(Cl)Cl)NC(O)C(Cl)(Cl)Cl (stereo unspecified)	77*	/	/	/	/
COc1ccc(CCNCc2c(OC)ccc3ccccc23)cc1	1	0	-4	-6	73*
COc1cc(C[C@@H](C)N)c(OC)cc1Br	-10	/	/	/	/
CCN(CC)S(=O)(=O)c1ccc(C)c(NCC(=O)Nc2ccc(C#N)c(Cl)c2)c1	-17	-37*	-10	-9	14
Cc1ccc2c(c1)C1CN(C)CCC1N2C(=O)Nc1cccc(C(F)(F)F)c1 (stereo unspecified)	-19	/	-9	-4	23
CCC1(C)CC(=O)NC(=O)C1	3	/	/	/	/
O=C(O)c1ccc2[nH]cc(CCCCN3CC=C(c4ccccc4)CC3)c2c1	73*	/	/	/	/
C[C@@H]([C@@H](O)c1ccccc1)N(C)C(=O)Cc1ccccc1	-3	/	6	/	/
COc1ccc2[nH]cc(CCNCc3cccnc3)c2c1	-15	-6	4	-4	0
C[C@]12C/C(=C/O)C(=O)C[C@@H]1CC[C@@H]1[C@@H]2CC[C@@]2(C)[C@H]1CC[C@]2(C)O	8	/	/	/	/
Cc1ccc(NC(=O)N(Cc2ccc3c(c2)OCO3)C2CCN(Cc3ccccc3)CC2)cc1Cl	-26	-7	/	-5	42*
Cc1ccc(Cn2cccc(C(=O)Nc3nnc(C)s3)c2=O)cc1	-10	/	/	0	-1
CCN(CC)CCN=Cc1c(O)n(C2CCCCCC2)c(=O)[nH]c1=O	39*	12	0	-1	1
SMILES	DRD3 agonist	D1 antagonist	D3 antag	D1 PAM	D1 ag
Cc1cc(C)cc(C(=O)OC2C[C@H]3CC[C@@H](C2)N3C)c1 (stereo partly specified)	-6	/	/	/	/
Cc1nnc(NC(=O)c2cccn(Cc3ccc(Cl)cc3)c2=O)s1	2	5	/	1	1
CN1C[C@H](CNC(=O)OCc2ccccc2)C[C@@H]2c3cccc4c3c(cn4C)C[C@H]21	-49	-87*	-117*	-4	37*
COc1ccccc1Sc1ccccc1CC(C)N (stereo unspecified)	-2	-25	8	-1	60*
Cc1ccc(-n2c(=O)[nH]c3ccc(Br)cc3c2=O)cc1	-8	-9	/	-1	0
Oc1ccc2ccccc2c1CN1CC=C(c2ccccc2)CC1	-12	-2	?	14	4
Fc1ccc(N2CCN(Cc3cc4c(cc3Br)OCO4)CC2)cc1	-37	-2	-9	3	9
COc1ccc(OC)c([C@@H](O)[C@H](C)NC(C)(C)C)c1	14	5	19	7	2
CNC(C)Cc1ccccc1Sc1ccc(O)cc1 (stereo unspecified)	-21	-59*	-73*	-17	20
COc1ccccc1CCNC1CCC(C(C)(C)C)CC1 (stereo unspecified)	-38	-20	-74*	-8	89*
OC(COCc1ccc(Cl)cc1)CN1CC=C(c2ccccc2)CC1 (stereo unspecified)	34*	-8	?	-6	29
CCOP(=O)(OCC)Oc1cc(C)c(N(C)C)c(C)c1	6	26	12	-2	1
Cc1cccc(N2CCN(CCc3ccccc3)CC2)c1C	20	-51*	-68*	-11	39*
CCN1C(=O)/C(=C/c2ccc3c(c2)CCN3CCCCl)C(=O)NC1=S	5	1	18	0	4
COc1ccccc1N1CCN(Cc2ccc3c(c2)OCO3)CC1	-35	/	-87*	/	/
Cc1ccc2nc(N3CCN(C)CC3)[nH]c2c1	-2	-17	?	4	4
CCCCCCCCCC(=O)O[C@H]1CC[C@H]2[C@@H]3CCC4=CC(=O)CC[C@]4(C)[C@H]3CC[C@]12C	3	/	/	/	/
O=C(C1CCCO1)N1CCC2(CC1)OCCO2 (stereo unspecified)	14	-17	-60*	5	3
COc1ccc(-c2nc(CN3C(=O)CN=C(c4ccccc4)c4ccccc43)c(C)o2)cc1OC	10	-31*	/	-4	4
Oc1ccccc1-c1ccccc1	-8	/	/	/	/
NC(N)=Nc1ccc2[nH]c3c(c2c1)C[C@@]1(O)[C@H]2Cc4ccc(O)c5c4[C@@]1(CCN2CC1CC1)[C@H]3O5	-46	-10	-61*	-6	1
COc1cc2[nH]c(=S)n(-c3ccccc3)c(=O)c2cc1OC	11	-11	-4	-3	0
Cc1ccc(N2CCN(CCc3ccccc3)CC2)cc1	-45	-44*	-66*	-11	4
OC1(c2ccc(F)cc2)CC2CCC(C1)N2Cc1nnnn1C1CCCC1 (stereo unspecified)	-23	-14	-110*	-5	0
N#CC(C#N)=Cc1ccc(N2CCOCC2)cc1	6	-17	-21	-3	5
Nc1ccccc1C(=O)OCC(=O)c1ccc2c(c1)OCCO2	-1	-33*	-9	-13	13
C[C@]12CC[C@H]3[C@@H](CCC4=CC(=O)CC[C@@H]43)[C@@H]1CC[C@@H]2OC(=O)CCc1ccccc1	14	/	/	/	/
COC(=O)C1=C(c2cc3ccccc3s2)C[C@@H]2CC[C@H]1N2C(=O)NCc1ccc(F)cc1	-36	/	-56*	/	/
CCc1cc(OC)c(C[C@H](C)N)cc1OC	2	/	/	/	/
